Most compounds without a hit are left out; they make up all but 4.7% or so of the library.
D1 ag: agonists of human D1 dopamine receptor; activation, % at 2 µM; HEK293 T-REx D1 cells, calcium flux, agonist mode; AID 504660; P21728; 360,000 compounds, 1% hits; also: 0% is about no effect
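Inducible HEK293 T-REx D1 cells, force-coupled to calcium signalling, were plated at 4000 cells/well with tetracycline and held overnight at 30 C. After no-wash calcium dye loading, compound-evoked calcium rise over 180 s flagged agonists.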
TRHR enhancer: TRH receptor (human) allosteric enhancement | P34981 | TRHR cells, fluo-8 calcium fluorescence, EC20 TRH enhancement | enhancement, % at 2 µM | 360,000 compounds, 0.66% hits | AID 493056; in the data active = enhancement above about 30%; also: 0% is about no effect
Target sequence (P34981 whole entry, looked up): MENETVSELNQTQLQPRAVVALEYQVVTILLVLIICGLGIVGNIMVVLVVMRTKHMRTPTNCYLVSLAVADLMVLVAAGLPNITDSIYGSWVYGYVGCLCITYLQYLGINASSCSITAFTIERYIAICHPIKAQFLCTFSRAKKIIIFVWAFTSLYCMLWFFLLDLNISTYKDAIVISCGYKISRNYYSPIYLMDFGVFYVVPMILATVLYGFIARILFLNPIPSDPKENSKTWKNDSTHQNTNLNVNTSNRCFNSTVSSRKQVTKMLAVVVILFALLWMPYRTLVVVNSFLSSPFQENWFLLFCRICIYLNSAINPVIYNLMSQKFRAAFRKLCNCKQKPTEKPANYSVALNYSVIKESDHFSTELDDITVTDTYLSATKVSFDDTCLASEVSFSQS
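Enhancer read-out: after compound pinning and an initial kinetic agonist-mode read, an EC20 of TRH (10 nM final) was injected and fluo-8 calcium signal (Ex 480/Em 530) followed at 1 s/cycle for 100 cycles in TRHR-expressing cells.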
TRHR ag: activates the human TRH receptor. TRHR cells, calcium flux fluo-8, FDSS agonist mode. 360,000 compounds, 0.18% hits. activation, % at 2 µM. P34981; also: 0% is about no effect
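Read-out: compound-evoked intracellular calcium rise in TRHR cells, fluo-8 dye, kinetic FDSS fluorescence at 1 s/cycle following a 10-cycle baseline. Cells cultured overnight before dye loading (30 min–1.5 h, RT).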
D1 PAM: enhances dopamine response at the human D1 receptor | HEK293 TREx D1 cells, calcium flux, dopamine EC20 potentiation | potentiation, % at 10 µM | AID 504651 | 360,000 compounds, 0.036% hits | P21728; in the data active = potentiation above about 30%; also: 0% is about no effect
D1 antag: antagonists of human D1 dopamine receptor | P21728 | HEK293 TREx D1 cells, calcium flux, dopamine EC80; stronger effect = lower value | activity change, negative = inhibition, % at 10 µM | 360,000 compounds, 3.2% hits | AID 504652; in the data active = activity change below about -30%; also: % is scaled to controls: 0 for no effect and ±100 for the full control effect
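Inducible Hek293 Trex D1 cells (tetracycline, overnight, 30 C). Calcium dye 30–90 min RT. Antagonist mode: EC80 dopamine added after 180 s compound read.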
Numbers without * were called inactive; x = no result shown; ! = not confirmed by another sample. Rule as the data show it, unless noted: active = activation above about 30%; inactive = the rest.

SMILES	D1 ag	TRHR enhancer	TRHR ag	D1 PAM	D1 antag
CN1CCN(S(=O)(=O)c2cccc(C(=O)N(C)CC(=O)Nc3ccc(F)c(F)c3F)c2)CC1	179*	6	0	-9	11
COc1cc(OC)cc(C(=O)N[C@H](C(=O)OCC(=O)c2ccc(F)cc2)C(C)C)c1	9	1	-1	-6	-7
CCCOc1cccc(C(=O)NC(=S)Nc2ccc(N3CCN(C)CC3)cc2)c1	4	8	0	-10	15
CC(C)(C)c1ccc(C(=O)N2CCN(Cc3cc(=O)n4nc(-c5ccccc5F)sc4n3)CC2)cc1	1	5	0	4	0
CC(=O)NCC(=O)NNC1CC(=O)N(c2cccc(Cl)c2)C1=O (stereo unspecified)	1	2	1	31*	7
COc1ccccc1Cc1noc(COc2cccc(C)c2C)n1	14	6	0	-6	-78*
O=C(CSc1ccnc(=O)[nH]1)NCc1ccc(F)cc1	0	1	1	0	x
CC(=O)OCc1cnc(C)c2oc(=O)c(C(=O)Nc3cccc(F)c3)cc12	0	9	-1	1	-46*
NC(=O)CN1C(=O)NC2(CCOc3ccccc32)C1=O (stereo unspecified)	-2	8	2	5	-75*
O=c1ccc2cc(S(=O)(=O)N3CCCC3)ccc2[nH]1	0	6	0	-2	-2
CCN(CC)CCNC(=O)c1ccccn1	1	-2	1	0	-32*
CC(C)c1ccc(CN(Cc2ccco2)c2cnc(S(C)(=O)=O)nc2C(=O)Nc2ccc(F)cc2)cc1	6	10	-1	0	-20
Cc1cccc(NC(=O)CSc2nc(C)c(Cc3ccccc3)c(=O)[nH]2)c1C	1	-4	-1	-6	-31*!
Cc1cccc(N2CCN(C(=O)Cn3nc(Cc4cccnc4)c4ccccc4c3=O)CC2)c1C	0	-11	0	2	1
N#Cc1c(-c2ccc(C(F)(F)F)cc2)cc(-c2ccccc2)[nH]c1=S	1	-8	0	-6	-31*
CCCCOc1ccc(C(=O)Nc2ccc(N3CCN(C)CC3)cc2)cc1	11	1	-1	-16	-73*
CCN1C(=O)N/C(=C/c2ccc(C)o2)C1=O	6	-1	0	-4	7
Cc1cc(C)c(S(=O)(=O)NCCC2CCCN2C)c(C)c1 (stereo unspecified)	6	-5	0	-10	-30*
CCOc1ccc(CCNC(=O)c2cc3c(s2)-c2ccccc2OC3)cc1OCC	-1	-8	1	-5	11
Cc1ccc2nc(/C(C#N)=C/c3ccc(-c4cccc(Cl)c4)o3)[nH]c2c1	277*	4	59*	1	1
CCOC(=O)C1CCCN(c2c(NCCCN(CC)c3cccc(C)c3)c(=O)c2=O)C1 (stereo unspecified)	1	76*	0	-11	-16
COc1ccc(NC(=O)C(c2ccc(Cl)cc2)C(C)C)cn1 (stereo unspecified)	39*	2	6	10	3
COc1cccc(-c2c(C(=O)N/N=C(\C)c3ccncc3)nnn2-c2nonc2N)c1	2	2	0	-2	8
COC(=O)c1ccc(C(=O)OC)c(NC(=O)CN(C)Cc2ccccc2)c1	10	31*	1	-1	-9
Cc1c(C(=O)Nc2ccc(F)c(F)c2)oc2ccc(S(=O)(=O)N(C)C3CCCCC3)cc12	-2	-1	0	-2	-24
SMILES	D1 ag	TRHR enhancer	TRHR ag	D1 PAM	D1 antag
CCOC(=O)c1c(C)oc2nc(C)nc(NCc3ccccc3Cl)c12	1	10	0	0	1
O=C(COC(=O)CSc1ccc([N+](=O)[O-])cc1)NCc1cccs1	7	11	-1	-5	-55*
COc1ccccc1N1CCN(C(=O)CSc2nc(C)c(C)c(=O)[nH]2)CC1	1	-2	-1	-3	-30*
Cc1c(C)n(Cc2ccccc2)c2ccc(C(=O)NCc3ccco3)cc12	7	-4	-1	-8	-70*
Cc1cc(C)nc(NS(=O)(=O)c2ccc(NC(=O)COc3ccc(C(C)(C)C)cc3)cc2)n1	0	7	-1	2	8
Cc1cccc(OCCCCn2c(C3CC(=O)N(c4ccc(C)cc4C)C3)nc3ccccc32)c1 (stereo unspecified)	14	3	1	-1	-1
O=C(Nn1cnc2ccccc2c1=O)C1CCCCC1	3	9	0	1	-30*

Bioassay records deposited in PubChem by National Center for Advancing Translational Sciences (NCATS).
